Mot1-301 SUMO: yeast Mot1-301 growth rescue at high temperature, primary screen, SUMOylation pathway inhibitor project, S. cerevisiae, ATP luminescence, 38.5C. S. cerevisiae Mot1-301 growth rescue; percent above DMSO median, 100 means doubled. growth rescue, % at 18.8 µM. 320,000 tested, 1% active;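 active = every valid replicate shows activation above 250% relative to neutral control wells; inactive = the rest, any valid replicate at or below 250%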;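 also: OY570 slx delta 5 strain wells were the positive control but not used for scaling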
HIF activator: HIF pathway transcriptional activators, primary screen, cell-based, U2OS HRE-luciferase, luminescence; U2OS HRE-luciferase reporter; normalized: DMSO 0%, desferrioxamine 100%; activation, % at 7.5 µM (by protocol); 300,000 tested, 0.32% active; AID 1910, 2009;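 active = mean activation of at least 10% of the iron chelator positive control signal, with at least half of replicates also reaching 10%; inconclusive = mean and replicate majority disagree about reaching 10%; inactive = mean and most replicates under 10%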
AI-2 QS modul: Vibrio harveyi AI-2 quorum sensing modulators, primary screen, JMH597 strain, luminescence/OD600 ratio. activity change, % at 7.5 µM. Vibrio harveyi JMH597 AI-2 luminescence/OD600 ratio, 9 h; hits give low values; strain lacks LuxN and CqsS sensors; 0 = neutral-control median. 300,000 tested, 0.4% active. AID 2094, 2009; in the data active = activity change below about -75%, passing the limit was not always enough; inconclusive = no clear call, values can overlap the other calls;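 also: luminescence divided by OD600 gain over 9 h not by final OD600 alone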
ALR H2O2 inh: inhibitors of human ALR sulfhydryl oxidase, primary screen, biochemical, H2O2 detection, HRP-luminol luminescence, single point | AID 485317, 2010 | purified ALR, DTT oxidation | inhibition, % (no concentration beside the values) | 290,000 tested, 3.8% active;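 active = mean replicate inhibition above about 79%, with every replicate also reaching it, limit read from the data; inconclusive = only one of the two criteria met; inactive = mean below limit and not every replicate reaching it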
Target sequence (P55789 whole entry, looked up): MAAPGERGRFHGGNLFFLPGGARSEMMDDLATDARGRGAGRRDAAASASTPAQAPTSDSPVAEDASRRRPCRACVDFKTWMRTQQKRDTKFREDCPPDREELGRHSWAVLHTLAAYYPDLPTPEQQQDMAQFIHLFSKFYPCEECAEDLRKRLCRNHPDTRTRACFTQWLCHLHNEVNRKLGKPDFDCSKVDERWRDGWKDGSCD
* hit, by the source's call; ? = inconclusive; nt = not tested or not shown. Only some compounds are listed: those with a hit (about 4.8% of all), similar ones and a draw of the others.

SMILES | Mot1-301 SUMO | HIF activator | AI-2 QS modul | ALR H2O2 inh
Cc1cc(C(=O)O)ccc1-c1ccc(/C=C2\SC(=O)N(CC(=O)Nc3ccc4c(c3)OCO4)C2=O)o1 | 8 | nt | 21 | -16
Cc1cc(NC(=O)CCC(=O)N(CC(=O)NCC2CCCO2)c2ccc(C(C)C)cc2)no1 (stereo unspecified) | 245 | 0 | 3 | 6
COc1ccc(NC(=O)CCC(=O)c2ccc(Cl)cc2)cn1 | -7 | nt | nt | nt
CC(=O)Nc1ccc(NC(=O)Cc2sc(-c3cccnc3)nc2-c2ccc(C)cc2)cc1 | -6 | 0 | 17 | -7
O=C(NCCCN1CCCC1=O)C1CCC(CNS(=O)(=O)c2ccc(Cl)cc2)CC1 (stereo unspecified) | -4 | 0 | 31 | -1
CCOC(=O)c1c(S(=O)(=O)NCC(=O)Nc2cc(C)ccc2OC)c(C)n(C)c1C | -2 | 0 | 24 | -4
COc1ccc2nc(NC(=O)CSc3n[nH]c(N)n3)sc2c1 | 21 | 2 | 3 | 90*
O=C(C[C@H]1C/C=C\C[C@H](NC(=O)OCC2c3ccccc3-c3ccccc32)C(=O)OC[C@@H]2CCCN2C1=O)NCCO | 13 | nt | nt | 13
O=C(CN(C(=O)c1csnn1)c1cccc(Cl)c1)NC1CCCCC1 | 14 | 0 | 18 | -3
COc1cc(N)ccc1Cc1ccc(N)cc1OC | -4 | -1 | 4 | 97*
COc1ccc(-c2nc(CSCC(=O)N3CCN(C(=O)c4ccco4)CC3)c(C)o2)cc1OC | 88 | 0 | 29 | 99*
COC(=O)Nc1ccc(NC(C)=O)cc1 | 6 | -1 | 17 | -21
Cc1ccc(S(=O)(=O)N2CCOCC2)cc1NC(=O)COC(=O)CCc1c[nH]c2ccccc12 | 0 | nt | nt | 3
COc1cccc(C(=O)Nc2nnc(-c3ccc(F)cc3)o2)c1 | -2 | 0 | -88* | -4
Cc1ccc(NC2=C(Cl)C(=O)OC2OC(=O)c2ccc(C)cc2)cc1 (stereo unspecified) | 27 | 0 | 42 | 9
CC1(C)Cc2c(sc(NC(=S)NC(=O)c3ccccc3)c2C(=O)O)CO1 | 12 | 0 | 13 | 99*
NC(=O)CSc1nnc(Cc2csc(Nc3ccccc3)n2)n1Cc1ccccc1 | -15 | 0 | 11 | 79*
Cc1nc(NS(=O)(=O)c2ccccc2)sc1NC(=O)Nc1ccccc1 | 64 | 0 | -1 | 99*
COc1cc2ccccc2cc1C(=O)OCC(=O)N(CC(C)C)c1c(N)n(Cc2ccccc2)c(=O)[nH]c1=O | 4 | 0 | 29 | -7
CN(Cc1cccs1)C(=O)c1cccc(S(=O)(=O)N2CCCCCC2)c1 | -12 | nt | nt | -3
Cc1cc(C(=O)N2CCCC(N3CCN(c4cccc(Cl)c4)CC3)C2)no1 (stereo unspecified) | 4 | -1 | 28 | 80*
CC(NC(=O)Nc1ccc(O)cc1)(C(F)(F)F)C(F)(F)F | 6 | 0 | 1 | 98*
CCOc1ccc(NCc2cccn2-c2nnc(N3CCC(C(=O)NCCCN4CCCCC4CC)CC3)s2)cc1 (stereo unspecified) | -9 | 0 | 7 | 99*
Cc1ccc(C)c(CNS(=O)(=O)c2ccc3c(c2)C(C)(C)C(=O)N3C)c1 | -15 | 12* | 19 | -4
N/C(=N\OC(=O)COc1ccc(Br)cc1)c1cccnc1 | 16 | 0 | -36 | 1
SMILES | Mot1-301 SUMO | HIF activator | AI-2 QS modul | ALR H2O2 inh
COC(=O)c1ccc(CSc2nc3c(c(=O)n2-c2ccccc2)SCC3)o1 | -2 | 0 | 3 | 28
CN(C)c1ccc(NC(=O)CCN2C(=O)c3cccc([N+](=O)[O-])c3C2=O)cc1 | -11 | -29 | 5 | 100*
O=C(Nc1nc2ccc(F)cc2s1)C1CCCO1 (stereo unspecified) | -6 | 1 | 36 | 99*
Clc1ccccc1CSc1nnc(-c2ccccn2)n1Cc1ccco1 | -5 | 0 | 19 | 92*
COc1ccccc1OCC(=O)Nn1c(=S)[nH]c2ncccc2c1=O | 6 | -2 | 15 | 91*
CO[C@H]1C=CO[C@@]2(C)Oc3c(C)c(O)c4c(O)c(c(C=NN5CCN(C6CCCC6)CC5)c(O)c4c3C2=O)NC(=O)C(C)=CC=C[C@H](C)[C@H](O)[C@@H](C)[C@@H](O)[C@@H](C)[C@H](OC(C)=O)[C@@H]1C | nt | 0 | -185* | nt
CCn1ccnc1C(O)c1ccc(N(C)C)cc1 (stereo unspecified) | -9 | 2 | 17 | 99*
O=C(O)CCCN1C(=O)/C(=C\c2ccc(-c3nc4ccccc4s3)o2)SC1=S | -5 | 0 | 14 | 94*
CCOc1cc(/C=N/NC(=O)c2ccc(=O)n(C)c2)ccc1O | nt | 1 | 22 | 99*
Cc1ccc(OCC(=O)NN=C2c3ccccc3-c3ccccc32)cc1 | -4 | 0 | -10 | -9
COC(=O)c1sc(=S)n(Cc2ccccc2)c1C | -23 | 0 | 7 | 3
COc1ccc(C(=O)N/C(=C\c2ccc3c(c2)OCO3)C(=O)N2CCOCC2)cc1 | 2 | 0 | 28 | -18
Cc1cc(S(=O)(=O)NCc2ccccc2)ccc1OCC(=O)N1CCCC1 | -1 | 0 | 39 | 0
CCOC(=O)N/N=C/c1ccc(N(CC)CC)cc1O | -27 | 4 | 25 | 99*
CC(C)(C)n1nnnc1C(c1ccncc1)N1CCN(c2ccc(O)cc2)CC1 (stereo unspecified) | -3 | 0 | 10 | 98*
COC(=O)C1=C(CS(=O)(=O)c2cc(OC)ccc2OC)NC(=O)NC1c1ccc(O)c(OC)c1 (stereo unspecified) | -2 | -1 | 21 | 34
NC(=O)C1CCN(CC(=O)Nc2cc(Cl)ccc2Oc2ccccc2)CC1 | 321* | -1 | 9 | 4
COc1cccc(-c2nc(CS(=O)(=O)CC(=O)NC3CCCCCC3)c(C)o2)c1 | 36 | 0 | 8 | 98*
COc1ccc(/C=C2/SC(=S)N(NS(=O)(=O)c3ccccc3)C2=O)cc1 | -2 | 0 | 60 | 36
CCCCOc1ccc(/C(N)=N/O)cc1 | -35 | 1 | 31 | 99*
CC1(C)Oc2ccc(C(=O)N/N=C/c3ccc(O)cc3)cc2NC1=O | -15 | -1 | 23 | 99*
COc1ccccc1NS(=O)(=O)c1ccc(C(=O)N2CCN(c3ccccn3)CC2)cc1 | -14 | nt | nt | -12
CCC(CC)C(=O)Nc1nnc(S(=O)(=O)Nc2ccccc2C)s1 | -7 | 0 | 22 | nt
CCCn1c(N)c(N(CCOC)C(=O)CSc2c(Cl)cccc2Cl)c(=O)[nH]c1=O | -3 | nt | nt | 2
COc1ccc(C(=O)N[C@H](C(=O)Nc2ccc(S(=O)(=O)N3CCOCC3)cc2)C(C)C)cc1 | 339* | 0 | 17 | -6
SMILES | Mot1-301 SUMO | HIF activator | AI-2 QS modul | ALR H2O2 inh
COc1cc2oc(-c3ccc(O)cc3)cc(=O)c2c(O)c1OC | 52 | 2 | -7 | 98*
CC(Oc1ccc2ccc(=O)oc2c1)C(=O)NCC1CCC(C(=O)O)CC1 (stereo unspecified) | -8 | 0 | 1 | -2
CC(=O)c1c(C)oc(C)c1CSCc1ccc(C(=O)O)o1 | -6 | 0 | 14 | 97*
COc1ccc(/C=N/NC(=O)c2cccc(OC(F)(F)C(F)F)c2)cc1O | -15 | 0 | 6 | 96*
Cc1cccc(NC(=O)CSc2ncnc3nc[nH]c23)c1 | 9 | 0 | 16 | 90*
Cc1[nH]c2ccccc2c1N=Nc1cccc(C(=O)O)c1 | 9 | 3 | 23 | 98*
O=C1/C(=C/c2ccccc2F)SC(=S)N1CC(=O)N1CCCCC1c1cccnc1 (stereo unspecified) | 65 | 0 | 5 | 2
Cc1ccc(S(=O)(=O)N2CCC[C@H]2C(=O)Nc2ccc(F)cc2C)cc1 | 6 | nt | nt | -5

Assay outcomes deposited in PubChem BioAssay by Broad Institute.
